# From PubChem BioAssay AID1159580 (chemical genetic matrix, 2015)
# Several values for one entry are separate records, joined by “and”; a condition that tells them apart may be missing. Identical values can stand only once. In all, about 5,500 compounds went through this assay and about 2,000 (36%) were called active. Not shown: some 18% with an inconclusive outcome. The list shows a part of the results. A number with no mark means an inactive call. No stated cut-off is given here; in the data, active means normalized growth mostly below about 0.91 (no sharp cut-off); inconclusive means no clear call, values can overlap the other calls; inactive means mostly above about 0.92.
# Assay: chemical genetic growth profiling, strain panel (AID 1159580);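 further: tested at 20 µM; growth read once vehicle control cultures reached saturation at 30 °C; 1 = growth at the plate median or of vehicle wells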
# Settings: S. cerevisiae deletion strains, growth OD
structure (smiles),measurement,setting,value
COc1ccc(CC(=O)c2ccc(O)cc2O)cc1,normalized growth,"locus YAL021C, strain ccr4, stronger effect = lower value",0.998
same,normalized growth,"locus YAL026C, strain drs2, stronger effect = lower value",0.954
same,normalized growth,"locus YAL030W, strain snc1, stronger effect = lower value",0.985
same,normalized growth,"locus YBL061C, strain skt5, stronger effect = lower value",0.986
same,normalized growth,"locus YBR009C, strain hhf1, stronger effect = lower value",0.937
same,normalized growth,"locus YBR021W, strain FUR4, stronger effect = lower value",0.894
same,normalized growth,"locus YBR023C, strain chs3, stronger effect = lower value",0.958
same,normalized growth,"locus YBR171W, strain sec66, stronger effect = lower value",0.973
same,normalized growth,"locus YBR229C, strain ROT2, stronger effect = lower value",0.969
same,normalized growth,"locus YBR231C, strain swc5, stronger effect = lower value",0.989
same,normalized growth,"locus YBR279W, strain paf1, stronger effect = lower value",0.99
same,normalized growth,"locus YCL011C, strain gbp2, stronger effect = lower value",0.973
same,normalized growth,"locus YCL016C, strain dcc1, stronger effect = lower value",0.961
same,normalized growth,"locus YCL029C, strain bik1, stronger effect = lower value",0.953
same,normalized growth,"locus YCL061C, strain MRC1, stronger effect = lower value",0.965
same,normalized growth,"locus YCL069W, strain vba3, stronger effect = lower value",0.982
same,normalized growth,"locus YCR088W, strain abp1, stronger effect = lower value",0.988
same,normalized growth,"locus YDL005C, strain med2, stronger effect = lower value",1.01
same,normalized growth,"locus YDL035C, strain GPR1, stronger effect = lower value",0.94
same,normalized growth,"locus YDL040C, strain nat1, stronger effect = lower value",0.977
same,normalized growth,"locus YDL074C, strain BRE1, stronger effect = lower value",0.848
same,normalized growth,"locus YDL101C, strain DUN1, stronger effect = lower value",0.969
same,normalized growth,"locus YDL185W, strain tfp1, stronger effect = lower value",0.983
same,normalized growth,"locus YDL192W, strain arf1, stronger effect = lower value",0.865 (active)
same,normalized growth,"locus YDR001C, strain nth1, stronger effect = lower value",0.992
same,normalized growth,"locus YDR069C, strain doa4, stronger effect = lower value",1
same,normalized growth,"locus YDR101C, strain arx1, stronger effect = lower value",0.956
same,normalized growth,"locus YDR137W, strain rgp1, stronger effect = lower value",0.733 (active)
same,normalized growth,"locus YDR159W, strain sac3, stronger effect = lower value",0.96
same,normalized growth,"locus YDR162C, strain NBP2, stronger effect = lower value",0.872
same,normalized growth,"locus YDR195W, strain ref2",1.19 [resistant] (active)
same,normalized growth,"locus YDR297W, strain sur2, stronger effect = lower value",0.988
same,normalized growth,"locus YDR318W, strain mcm21, stronger effect = lower value",0.912 (active)
same,normalized growth,"locus YDR334W, strain swr1, stronger effect = lower value",0.991
same,normalized growth,"locus YDR335W, strain msn5, stronger effect = lower value",0.975
same,normalized growth,"locus YDR388W, stronger effect = lower value",0.963
same,normalized growth,"locus YDR392W, strain spt3, stronger effect = lower value",0.455 (active)
same,normalized growth,"locus YDR502C, strain sam2, stronger effect = lower value",0.924
same,normalized growth,"locus YEL003W, strain gim4, stronger effect = lower value",0.969
same,normalized growth,"locus YEL037C, strain rad23, stronger effect = lower value",0.997
same,normalized growth,"locus YEL061C, strain CIN8 (second series), stronger effect = lower value",0.994
same,normalized growth,"locus YER015W, strain faa2, stronger effect = lower value",0.971
same,normalized growth,"locus YER016W, strain bim1, stronger effect = lower value",0.996
same,normalized growth,"locus YER110C, stronger effect = lower value",0.975
same,normalized growth,"locus YER111C, strain swi4, stronger effect = lower value",0.998
same,normalized growth,"locus YER155C, strain BEM2 (second series), stronger effect = lower value",0.768 (active)
same,normalized growth,"locus YER155C, strain BEM2, stronger effect = lower value",0.956
same,normalized growth,"locus YER167W, strain BCK2, stronger effect = lower value",0.962
same,normalized growth,"locus YFR010W, strain ubp6, stronger effect = lower value",1.01
same,normalized growth,"locus YGL078C, strain dbp3, stronger effect = lower value",0.983
same,normalized growth,"locus YGL086W, strain mad1, stronger effect = lower value",0.928 (active)
same,normalized growth,"locus YGL167C, strain pmr1, stronger effect = lower value",0.984
same,normalized growth,"locus YGL173C, strain kem1, stronger effect = lower value",0.979
same,normalized growth,"locus YGL227W, strain vid30, stronger effect = lower value",0.997
same,normalized growth,"locus YGL240W, strain doc1, stronger effect = lower value",0.925
same,normalized growth,"locus YGL248W, strain PDE1, stronger effect = lower value",0.922
same,normalized growth,"locus YGL253W, strain hxk2, stronger effect = lower value",0.982
same,normalized growth,"locus YGR135W, strain pre9, stronger effect = lower value",0.934
same,normalized growth,"locus YGR252W, strain gcn5, stronger effect = lower value",0.841
same,normalized growth,"locus YHR013C, strain ard1, stronger effect = lower value",0.963
same,normalized growth,"locus YHR027C, strain rpn1, stronger effect = lower value",0.987
same,normalized growth,"locus YHR030C, strain SLT2, stronger effect = lower value",0.953 and 0.949
same,normalized growth,"locus YHR079C, strain IRE1 (second series), stronger effect = lower value",0.978
same,normalized growth,"locus YHR079C, strain IRE1, stronger effect = lower value",0.959
same,normalized growth,"locus YHR094C, strain hxt1, stronger effect = lower value",0.982
same,normalized growth,"locus YHR129C, strain ARP1, stronger effect = lower value",0.968
same,normalized growth,"locus YHR142W, strain chs7, stronger effect = lower value",0.925
same,normalized growth,"locus YHR200W, strain rpn10, stronger effect = lower value",0.956
same,normalized growth,"locus YIL066C, strain RNR3, stronger effect = lower value",0.953
same,normalized growth,"locus YIL073C, strain SPO22, stronger effect = lower value",0.866
same,normalized growth,"locus YIL125W, strain kgd1, stronger effect = lower value",1
same,normalized growth,"locus YIR030C, strain dcg1, stronger effect = lower value",0.972
same,normalized growth,"locus YJL092W, strain hpr5, stronger effect = lower value",0.987
same,normalized growth,"locus YJL095W, strain BCK1 (second series), stronger effect = lower value",0.981
same,normalized growth,"locus YJL095W, strain BCK1, stronger effect = lower value",0.812 and 0.951
same,normalized growth,"locus YJL115W, strain asf1, stronger effect = lower value",1.01
same,normalized growth,"locus YJL129C, strain trk1, stronger effect = lower value",0.931
same,normalized growth,"locus YJL134W, strain LCB3, stronger effect = lower value",0.981
same,normalized growth,"locus YJL154C, strain vps35, stronger effect = lower value",0.992
same,normalized growth,"locus YJL164C, strain tpk1, stronger effect = lower value",0.952
same,normalized growth,"locus YJL166W, strain qcr8, stronger effect = lower value",0.944
same,normalized growth,"locus YJL168C, strain set2, stronger effect = lower value",0.972
same,normalized growth,"locus YJL187C, strain SWE1 (second series), stronger effect = lower value",0.958
same,normalized growth,"locus YJL187C, strain SWE1, stronger effect = lower value",0.987
same,normalized growth,"locus YJR066W, strain TOR1, stronger effect = lower value",0.93
same,normalized growth,"locus YKL009W, strain mrt4, stronger effect = lower value",0.956
